From PubChem BioAssay (EPA / NIEHS)
Some compounds were tested as several samples or in several runs, with calls that do not always agree. The source made the active and inactive calls. How the source made its calls: active means hit-call score of the fitted dose curve at least 0.9, where 1 is the maximum; inactive means score below 0.9.

Experiments:
Settings in all cases: mRNA level, 48 h; actives raise or lower the signal
[1] = read-out: Tumor necrosis factor receptor superfamily member 6 (Homo sapiens) (UniProt P25445); assay: LTEA_HepaRG_FAS: Life Technologies and Expression Analysis (LTEA) Assay for Fas cell surface death receptor (FAS) using HepaRG (AID 2283447)
How it was run: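 Differentiated human HepaRG cells, pre-cultured 48 h, were exposed in duplicate for 48 h to 8-point half-log concentrations (top 100 uM, 0.5% DMSO) in serum-free induction medium; FAS mRNA measured by qRT-PCR, normalized to ACTB/GAPDH/POLR2A, bidirectional fit versus DMSO.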

[2] = read-out: Cyclin D2 (CCND2), CCND2 (gene 894); assay: LTEA_HepaRG_CCND2: Life Technologies and Expression Analysis (LTEA) Assay for Cyclin D2 (CCND2) using HepaRG (AID 2283449);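 further: CCND2 transcript measured by TaqMan qRT-PCR and normalised to three housekeeping genes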
How it was run: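 In this HepaRG study, an eight-point concentration series (max 100 uM, 0.5% DMSO) is applied for 48 h. CCND2 mRNA change is derived by qRT-PCR normalised to ACTB, GAPDH and POLR2A.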

[3] = read-out: Cyclin Dependent Kinase Inhibitor 1A (CDKN1A), CDKN1A (gene 1026); assay: LTEA_HepaRG_CDKN1A: Life Technologies and Expression Analysis (LTEA) Assay for Cyclin Dependent Kinase Inhibitor 1A (CDKN1A) using HepaRG (AID 2283450)
How it was run: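 Read-out is CDKN1A mRNA by TaqMan qRT-PCR, normalized to three housekeeping genes and fitted in both directions against the DMSO baseline. Human HepaRG cells were treated 48 h with test chemicals up to 100 uM in half-log steps, 0.5% DMSO.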

[4] = read-out: Cyclin D1 (CCND1), CCND1 (gene 595); assay: LTEA_HepaRG_CCND1: Life Technologies and Expression Analysis (LTEA) Assay for Cyclin D1 (CCND1) using HepaRG (AID 2283451)
How it was run: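 HepaRG plated 48 h, medium switched to serum-free induction medium, chemicals added in duplicate (top 100 uM, half-log steps, 0.5% DMSO) for 48 h, cells lysed, RNA measured by TaqMan qRT-PCR.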

[5] = read-out: catalase (CAT), CAT (gene 847); assay: LTEA_HepaRG_CAT: Life Technologies and Expression Analysis (LTEA) Assay for catalase (CAT) using HepaRG (AID 2283452);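 on AC50: TaqMan qRT-PCR signal normalized to ACTB GAPDH and POLR2A housekeeping genes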
How it was run: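 Differentiated HepaRG cells in serum-free induction medium were dosed 48 h in duplicate, eight half-log concentrations from 100 uM in 0.5% DMSO. Transcript measured by TaqMan qRT-PCR, normalised to ACTB/GAPDH/POLR2A, fitted bidirectionally against DMSO.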

[6] = read-out: flavin-containing dimethylaniline monooxygenases 3 (FMO3), FMO3 (gene 2328); assay: LTEA_HepaRG_FMO3: Life Technologies and Expression Analysis (LTEA) Assay for flavin-containing dimethylaniline monooxygenases 3 (FMO3) using HepaRG (AID 2283453);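 on AC50: FMO3 transcript by TaqMan qRT-PCR normalized to ACTB GAPDH and POLR2A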
How it was run: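 FMO3 transcript quantified by TaqMan qRT-PCR against three housekeeping genes after 48 h chemical exposure of HepaRG cells. Eight-point half-log series, top 100 uM, 0.5% DMSO vehicle; phenobarbital 1mM induction control; up- or down-regulation fitted.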

[7] = read-out: Cytochrome P450 (CYP1A1), CYP1A1 (gene 1543); assay: LTEA_HepaRG_CYP1A1: Life Technologies and Expression Analysis (LTEA) Assay for Cytochrome P450 (CYP1A1) using HepaRG (AID 2283454)
How it was run: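 HepaRG, 48 h post-plating switched to serum-free induction medium; 8-pt conc-response (top 100 uM, half-log, 0.5% DMSO), duplicates, 48 h. Lysis in RLT, TaqMan qRT-PCR for CYP1A1; gain or loss vs DMSO.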

[8] = read-out: CFLAR gene, CFLAR (gene 8837); assay: LTEA_HepaRG_CFLAR: Life Technologies and Expression Analysis (LTEA) Assay for CFLAR gene using HepaRG (AID 2283455)
How it was run: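 Gain- or loss-of-signal changes in CFLAR transcript were fitted bidirectionally relative to 0.5% DMSO. Cells (HepaRG, duplicate wells) were dosed for 48 h across eight half-log concentrations topping at 100 uM; quantitation by TaqMan qRT-PCR.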

[9] = read-out: Forkhead box O1 (FOXO1), FOXO1 (gene 2308); assay: LTEA_HepaRG_FOXO1: Life Technologies and Expression Analysis (LTEA) Assay for Forkhead box O1 (FOXO1) using HepaRG (AID 2283456)
How it was run: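 Using one lot of HepaRG hepatic cells kept in 0.5% DMSO, the team applied test chemicals in duplicate, half-log dilutions from 100 uM, for 48 h. Expression, normalised to ACTB/GAPDH/POLR2A, was compared with vehicle in either direction.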

[10] = read-out: growth arrest and DNA damage 45 (GADD45A), GADD45A (gene 1647); assay: LTEA_HepaRG_GADD45A: Life Technologies and Expression Analysis (LTEA) Assay for growth arrest and DNA damage 45 (GADD45A) using HepaRG (AID 2283458)
How it was run: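 Transcript induction or loss, quantified by TaqMan qRT-PCR against three housekeeping genes, is the read-out. HepaRG cells received chemicals for 48 h across eight half-log concentrations from 100 uM in 0.5% DMSO; gain and loss fitted relative to DMSO.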

[11] = read-out: Forkhead box O3 (FOXO3), FOXO3 (gene 2309); assay: LTEA_HepaRG_FOXO3: Life Technologies and Expression Analysis (LTEA) Assay for Forkhead box O3 (FOXO3) using HepaRG (AID 2283459)
How it was run: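 Gene-expression endpoint: FOXO3 transcript level by qRT-PCR in HepaRG cultures treated 48 h with chemicals up to 100 uM (half-log, 0.5% DMSO vehicle).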

[12] = read-out: ABC Transporter (ABCB1), ABCB1 (gene 5243); assay: LTEA_HepaRG_ABCB1: Life Technologies and Expression Analysis (LTEA) Assay for ABC Transporter (ABCB1) using HepaRG (AID 2283460)
How it was run: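 Human liver HepaRG line treated 48 h with up to 100 uM compound (eight half-log points, 0.5% DMSO); ABCB1 mRNA change fitted bidirectionally against DMSO controls.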

[13] = read-out: growth arrest and DNA damage 45 (GADD45B), GADD45B (gene 4616); assay: LTEA_HepaRG_GADD45B: Life Technologies and Expression Analysis (LTEA) Assay for growth arrest and DNA damage 45 (GADD45B) using HepaRG (AID 2283461)
How it was run: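 HepaRG, ~100,000 cells/well, 48 h plating; serum-free induction medium; cpd 100 uM top, half-log x8, 0.5% DMSO, duplicate, 48 h; lysis in RLT, RNA isolation, qRT-PCR; norm ACTB/GAPDH/POLR2A; bidirectional fit vs DMSO.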

[14] = read-out: ABC Transporter (ABCC3), ABCC3 (gene 8714); assay: LTEA_HepaRG_ABCC3: Life Technologies and Expression Analysis (LTEA) Assay for ABC Transporter (ABCC3) using HepaRG (AID 2283462)
How it was run: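 Human HepaRG, 48 h dosing, 8-pt half-log series from 100 uM, 0.5% DMSO vehicle, duplicates. ABCC3 mRNA by TaqMan qRT-PCR, housekeeping-normalized; bidirectional curve fit vs DMSO.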

[15] = read-out: ABC Transporter (ABCB11), ABCB11 (gene 8647); assay: LTEA_HepaRG_ABCB11: Life Technologies and Expression Analysis (LTEA) Assay for ABC Transporter (ABCB11) using HepaRG (AID 2283463)
How it was run: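 Using HepaRG cultures held in 0.5% DMSO, chemicals were tested at half-log dilutions from 100 uM for 48 h. Induction or suppression of ABCB11 mRNA, normalized to ACTB, GAPDH and POLR2A, was fitted bidirectionally against vehicle.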

[16] = read-out: ABC Transporter (ABCC2), ABCC2 (gene 1244); assay: LTEA_HepaRG_ABCC2: Life Technologies and Expression Analysis (LTEA) Assay for ABC Transporter (ABCC2) using HepaRG (AID 2283464)
How it was run: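 HepaRG, 48 h post-plating; serum-free induction medium; cpd 8-pt, 100 uM top, half-log, 0.5% DMSO, duplicate, 48 h. Readout: ABCC2 mRNA by qRT-PCR, norm. ACTB/GAPDH/POLR2A. Bidirectional fit vs DMSO baseline.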

[17] = read-out: Broad substrate specificity ATP-binding cassette transporter ABCG2 (Homo sapiens) (UniProt Q9UNQ0); assay: LTEA_HepaRG_ABCG2: Life Technologies and Expression Analysis (LTEA) Assay for ABC Transporter (ABCG2) using HepaRG (AID 2283465)
How it was run: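 Gene expression of ABCG2 in HepaRG liver cells is quantified by qRT-PCR following 48 h exposure across an eight-point series topping at 100 uM. Values come from bidirectional fitting relative to DMSO vehicle.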

[18] = read-out: Fatty acid synthase (Homo sapiens) (UniProt P49327); assay: LTEA_HepaRG_FASN: Life Technologies and Expression Analysis (LTEA) Assay for Fatty Acid Synthase (FASN) using HepaRG (AID 2283448)
How it was run: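 Cells were plated, cultured 48 h, switched to serum-free induction medium, then dosed in duplicate (max 100 uM, half-log dilutions, 0.5% DMSO) for 48 h. RNA was then isolated and FASN quantified by qRT-PCR.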

Measured: AC50

Chain of Broad substrate specificity ATP-binding cassette transporter ABCG2 (Homo sapiens) (Q9UNQ0 whole entry, looked up): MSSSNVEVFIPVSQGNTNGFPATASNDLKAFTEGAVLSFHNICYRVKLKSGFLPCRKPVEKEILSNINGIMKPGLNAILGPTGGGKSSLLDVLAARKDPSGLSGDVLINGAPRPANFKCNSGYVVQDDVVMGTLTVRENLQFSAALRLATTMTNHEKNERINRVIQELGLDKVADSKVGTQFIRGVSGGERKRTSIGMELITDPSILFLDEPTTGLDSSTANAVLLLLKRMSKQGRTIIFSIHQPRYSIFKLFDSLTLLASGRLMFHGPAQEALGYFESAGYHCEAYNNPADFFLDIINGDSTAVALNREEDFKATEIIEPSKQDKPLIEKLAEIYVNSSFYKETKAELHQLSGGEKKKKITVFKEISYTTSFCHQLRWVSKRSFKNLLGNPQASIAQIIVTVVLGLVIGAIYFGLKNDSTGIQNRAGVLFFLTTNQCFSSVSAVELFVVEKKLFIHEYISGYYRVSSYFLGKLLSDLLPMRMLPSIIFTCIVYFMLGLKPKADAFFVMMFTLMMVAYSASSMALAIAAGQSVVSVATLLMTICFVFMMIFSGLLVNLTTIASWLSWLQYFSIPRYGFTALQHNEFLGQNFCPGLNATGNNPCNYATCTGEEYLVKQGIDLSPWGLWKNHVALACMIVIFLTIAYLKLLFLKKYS
Chain of Fatty acid synthase (Homo sapiens) (P49327 whole entry, looked up): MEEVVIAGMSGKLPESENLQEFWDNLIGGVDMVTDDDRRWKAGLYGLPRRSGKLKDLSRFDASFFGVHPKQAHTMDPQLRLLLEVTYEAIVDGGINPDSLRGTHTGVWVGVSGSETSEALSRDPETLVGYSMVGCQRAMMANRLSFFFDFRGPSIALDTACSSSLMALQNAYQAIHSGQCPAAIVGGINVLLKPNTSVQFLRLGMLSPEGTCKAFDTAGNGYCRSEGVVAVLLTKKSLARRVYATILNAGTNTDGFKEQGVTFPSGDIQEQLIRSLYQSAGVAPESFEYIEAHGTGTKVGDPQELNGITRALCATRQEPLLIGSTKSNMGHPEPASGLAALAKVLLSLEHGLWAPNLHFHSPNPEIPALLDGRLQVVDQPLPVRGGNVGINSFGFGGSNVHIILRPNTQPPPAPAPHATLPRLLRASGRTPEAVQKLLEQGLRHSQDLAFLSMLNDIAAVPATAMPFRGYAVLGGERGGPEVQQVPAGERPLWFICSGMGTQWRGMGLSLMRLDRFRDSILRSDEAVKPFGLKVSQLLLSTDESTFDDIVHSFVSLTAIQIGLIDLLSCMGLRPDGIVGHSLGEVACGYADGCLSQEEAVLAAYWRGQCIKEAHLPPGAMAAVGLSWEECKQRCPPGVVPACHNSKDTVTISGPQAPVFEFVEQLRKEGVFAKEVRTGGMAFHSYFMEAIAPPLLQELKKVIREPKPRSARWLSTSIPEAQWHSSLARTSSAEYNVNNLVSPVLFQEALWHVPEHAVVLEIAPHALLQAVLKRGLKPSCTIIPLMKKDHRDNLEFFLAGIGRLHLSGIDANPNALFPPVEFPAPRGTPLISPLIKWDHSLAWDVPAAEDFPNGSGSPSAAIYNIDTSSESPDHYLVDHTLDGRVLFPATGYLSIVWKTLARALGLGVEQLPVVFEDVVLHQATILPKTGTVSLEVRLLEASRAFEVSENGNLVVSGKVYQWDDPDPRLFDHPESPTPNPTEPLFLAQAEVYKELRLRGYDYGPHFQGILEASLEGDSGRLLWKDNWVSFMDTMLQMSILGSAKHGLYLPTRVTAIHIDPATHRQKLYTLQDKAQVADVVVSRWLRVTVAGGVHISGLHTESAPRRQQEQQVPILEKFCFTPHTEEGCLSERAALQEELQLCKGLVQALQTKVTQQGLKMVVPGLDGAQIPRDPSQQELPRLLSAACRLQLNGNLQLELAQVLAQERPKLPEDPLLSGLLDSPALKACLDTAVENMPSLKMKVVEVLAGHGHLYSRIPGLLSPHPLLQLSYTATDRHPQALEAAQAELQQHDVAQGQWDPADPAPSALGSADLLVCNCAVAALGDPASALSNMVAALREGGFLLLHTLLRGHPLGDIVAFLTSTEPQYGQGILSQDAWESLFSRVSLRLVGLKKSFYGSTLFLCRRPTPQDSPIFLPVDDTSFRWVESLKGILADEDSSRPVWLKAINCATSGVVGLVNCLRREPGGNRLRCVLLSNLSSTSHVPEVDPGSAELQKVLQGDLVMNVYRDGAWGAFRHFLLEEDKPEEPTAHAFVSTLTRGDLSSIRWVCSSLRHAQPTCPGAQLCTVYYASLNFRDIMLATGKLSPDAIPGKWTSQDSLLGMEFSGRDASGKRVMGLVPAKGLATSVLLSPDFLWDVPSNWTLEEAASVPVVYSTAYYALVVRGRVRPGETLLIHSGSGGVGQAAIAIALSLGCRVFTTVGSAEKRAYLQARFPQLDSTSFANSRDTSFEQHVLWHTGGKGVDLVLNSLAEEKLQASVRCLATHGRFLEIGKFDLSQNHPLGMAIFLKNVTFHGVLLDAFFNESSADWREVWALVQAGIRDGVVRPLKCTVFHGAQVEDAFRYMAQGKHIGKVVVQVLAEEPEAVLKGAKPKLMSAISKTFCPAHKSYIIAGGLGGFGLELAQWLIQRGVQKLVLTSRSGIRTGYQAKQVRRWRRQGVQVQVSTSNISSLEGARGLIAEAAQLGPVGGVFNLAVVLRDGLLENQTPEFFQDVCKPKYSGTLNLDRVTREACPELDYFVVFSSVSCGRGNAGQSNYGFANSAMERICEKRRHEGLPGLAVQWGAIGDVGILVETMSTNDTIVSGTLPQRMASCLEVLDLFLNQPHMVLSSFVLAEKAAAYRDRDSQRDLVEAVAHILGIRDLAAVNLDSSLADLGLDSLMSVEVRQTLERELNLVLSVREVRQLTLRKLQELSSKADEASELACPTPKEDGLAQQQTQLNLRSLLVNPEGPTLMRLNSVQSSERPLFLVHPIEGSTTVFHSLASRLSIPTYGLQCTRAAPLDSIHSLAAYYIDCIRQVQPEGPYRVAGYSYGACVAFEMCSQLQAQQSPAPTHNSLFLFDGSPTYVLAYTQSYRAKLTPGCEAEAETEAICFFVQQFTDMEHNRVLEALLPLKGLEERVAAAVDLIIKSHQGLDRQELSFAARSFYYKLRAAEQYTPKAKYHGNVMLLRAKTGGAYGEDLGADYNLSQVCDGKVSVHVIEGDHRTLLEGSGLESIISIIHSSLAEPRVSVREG

O=C(O)c1ccccc1
active: [7] 51.2 µM
inactive: [1] | [2] | [3] | [4] | [5] | [6] | [7] | [8] | [9] | [10] | [11] | [12] | [13] | [14] | [15] | [16] | [17]

CCSC(=O)N(CC(C)C)CC(C)C
active: [7] 50 µM
not listed: [4]
inactive: all other assays above

CCOC(=O)COc1cc(-n2ncc(C(F)(F)F)c(C)c2=O)c(F)cc1Cl
active: [7] 50 µM
not listed: [18]
inactive: all other assays above

CCC(C)OC(=O)N1CCCCC1CCO (configuration not stated)
active: [7] 64 µM
not listed: [4] | [18]
inactive: all other assays above

N#CSCSc1nc2ccccc2s1
active: [7] 49.4 µM | [15] 63.3 µM
not listed: [4] | [18]
inactive: all other assays above

COc1c(Cl)ccc(Cl)c1C(=O)O
not listed: [1] | [18]
inactive: all other assays above

CCOC(=O)NCCOc1ccc(Oc2ccccc2)cc1
active: [1] 85.4 µM | [18] 50 µM | [3] 83.4 µM | [5] 89.3 µM | [6] 96 µM | [7] 50 µM | [9] 88.5 µM | [10] 79.5 µM | [12] 84.4 µM | [15] 71.2 µM | [17] 78 µM
inactive: [2] | [8] | [11] | [13] | [14] | [16]
